Results filed as inconclusive are left out. Values without a mark were called inactive. Activity calls are given as the source filed them. The call rests on the fitted dose curve; in most records, active means well fitted cell-killing curve with a large enough effect; inconclusive means small, poorly fitted or top-dose-only effect; inactive means no such curve, though single readings can be large or run the other way.

This note sets out measurements from PubChem BioAssay (NCATS).
Potency means the concentration at half of the fitted maximal effect.

The experiment can be described thus: qHTS of pediatric cancer cell lines to identify multiple opportunities for drug repurposing: Primary screen for NB-EBc1 cells (AID 1347095). To be noted: NB-EBc1 neuroblastoma viability, CellTiter-Glo luminescence, 48 h; series mostly up to 46 µM; activity change, negative = cytotoxic: at the top concentration. From the text:
Drug repurposing or repositioning has been offered as a strategy for drug development in oncology programs. This approach has special potential for childhood cancers and other rare or orphan diseases, where the expected return on new drug development has been a disincentive to pharmaceuticals. […] In this project we exploit the poly-pharmacology of drugs to discover new indications via phenotypic screening of a panel of 19 well-characterized cell lines derived from solid tumors seen in children and adolescents. The goal is to identify approved drugs with previously unrecognized anticancer properties that has the potential to reveal new mechanisms and biological processes involved in carcinogenesis or drug resistance. We employed a titration-based paradigm (quantitative high-throughput screening or qHTS), where all compounds were tested at multiple concentrations for their effect on cell viability. Concentration-response curves (CRCs) were derived directly from the primary screen, and both potency and efficacy values were used to identify compounds with robust bioactivity profiles. We screened the NIH Chemical Genomics Center (NCGC) Pharmaceutical Collection (NPC) and Mechanism Interrogation Plate (MIPE) small molecule collections of approved and investigational compounds against these cell lines; and measured metabolically active cells after 48 hours of compound treatment as a proxy for cell viability. […] Assay Submitter: Nathalia J. Martinez, National Center for Advancing Translational Sciences, National Institutes of Health, Rockville, MD, USA; email: natalia.martinez@nih.gov Shen, M et al. Quantitative high-throughput phenotypic screening of pediatric cancer cell lines identifies multiple opportunities for drug repurposing. Oncotarget 2017 Dec 19;9(4):4758-4772. PMID 29435139.
The cells were obtained from University of North Carolina (UNC), Pediatric Preclinical Testing Program (PPT), and Coriell Institute (CI). qHTS cell viability assay: Cells were assayed in growth media at a density of 500-1,000 cells/well. Five microliters of cells were dispensed into 1,536-well, white, solid-bottom, TC-treated plates (Greiner Bio One) using a multidrop dispenser and incubated at 37 degrees C, 5% CO2, under a humidified atmosphere for 5 hours. Twenty-three nanoliters of compounds and controls (neutral control DMSO or positive control bortezomib at final concentration of 2.3 µM) were subsequently transferred by Kalypsys pintool. For primary screens, the MIPE collection was tested at 11-point dilutions (final concentrations range from 0.78 nM to 46 µM) and the NPC collection at 8-point dilutions (final concentrations range from 0.59 nM to 46 µM). Compounds tested in follow-up screens were assayed at 11-point dilutions. Cells were incubated for 48 hours, followed by addition of 3 µL of CellTiter-Glo (Promega). After a 15 min incubation at room temperature, samples were analyzed for luminescence intensity using a ViewLux High-throughput CCD imager equipped with clear filters.
For `O=C(OCC(O)CO)c1ccccc1Nc1ccnc2c(C(F)(F)F)cccc12` (stereo not given), the “activity change, negative = cytotoxic” value is -2.82%.
For `OC1(c2ccccc2)CCNCC1`, the “activity change, negative = cytotoxic” value was 3.77%.
On the same count and under the same terms, the figure for `CC(=O)N(CC(O)CO)c1c(I)c(C(=O)NCCO)c(I)c(C(=O)NCC(O)CO)c1I` (stereo not given) is 17.1%; for `CN1N=C(C(N)=O)CCC1=O` it is 14.9%; for `CCS(=O)(=O)c1ccc(OC)c(C(=O)OC)c1` it is 15.6%.
Regarding `Cc1ccc(/C=N/n2c(-c3ccccc3)csc2=S)cc1`, the “activity change, negative = cytotoxic” value is 16.7%.
`CCCCNc1ccc(C(=O)OCCN(CC)CC)cc1`: the “activity change, negative = cytotoxic” value was 19%.
The same measure, in the same setting: next, `CCC(=O)Oc1ccc2c(c1)CC[C@@H]1[C@@H]2CC[C@@]2(C)[C@H]1C[C@@H](OC(=O)CC)[C@@H]2OC(=O)CC`: 8%.
The same measure, in the same setting: next, `C[C@]12CCC(=O)C=C1CC[C@@H]1[C@@H]2[C@@H](O)C[C@@]2(C)[C@H]1CC[C@]2(O)C(=O)COC(=O)CCC(=O)O`: 12.3%; `CCCCC(CC)COC(=O)c1ccccc1C(=O)O` (stereo not given): 20.5% [at 92.7 µM].
The same measure, in the same setting: the figure for `Oc1ccccc1-c1nnco1` is 16.6%; for `Nc1ncnc2c1ncn2Cc1c(F)cccc1Cl` it is 21.2%; for `CC(C)NCCCC1(C(N)=O)c2ccccc2-c2ccccc21` it is 12.5%.
Turning to `CCCCCC1Nc2cc(C(F)(F)F)c(S(N)(=O)=O)cc2S(=O)(=O)N1` (stereo not given), the “activity change, negative = cytotoxic” value is 24.5%.
Still for that read-out and setting: next, `O=C(O)[C@@H](O)[C@H](O)[C@H](O)[C@@H](O)C(=O)O`: 1.32%; `O=C(CS(=O)Cc1ccco1)NC/C=C\COc1cc(CN2CCCCC2)ccn1` (stereo not given): 7.41%; `CC(Oc1c(Cl)cccc1Cl)C1=NCCN1` (stereo not given): -1.34%.
Same read-out and setting: the figure for `O=C(O)C1CCC1` is 24.9%.
Turning to `CCC(=O)O[C@]1(C(=O)COC)[C@@H](C)C[C@H]2[C@@H]3CCC4=CC(=O)C=C[C@]4(C)C3(F)[C@@H](O)C[C@@]21C` (stereo not given in full), the “activity change, negative = cytotoxic” value was 27.3%.
Turning to `CCC1=C[C@@H]2CN(C1)Cc1c([nH]c3ccccc13)[C@@](C(=O)OC)(c1cc3c(cc1OC)N(C)[C@H]1[C@@](O)(C(=O)OC)[C@H](OC(C)=O)[C@]4(CC)C=CCN5CC[C@]31[C@@H]54)C2`, the Potency was 0.0335 µM (active).
Consider `CCOc1ccc(NS(=O)(=O)c2ccc(N)cc2)nn1`, for which the “activity change, negative = cytotoxic” value was 11.2%.
On the same count and under the same terms, the figure for `C=C(C)C(=O)OCC(O)CO` (stereo not given) is -4.82%; for `CC(C(O)c1ccccc1)N(C)CCOC(c1ccccc1)c1ccccc1` (stereo not given) it is -19.3%; for `O=C(COCCOCCOCC(=O)Nc1c(I)cc(I)c(C(=O)O)c1I)Nc1c(I)cc(I)c(C(=O)O)c1I` it is 26.9%.
For `O=C(O)/C=C(\CC(=O)O)C(=O)O`, the “activity change, negative = cytotoxic” value was 21.3%.
As to `N=C(N)c1ccc(OCCCOc2ccc(C(=N)N)cc2)cc1`, the “activity change, negative = cytotoxic” value was 33.3%.
`Cc1cc(O)c(C)c(C)c1O`: the “activity change, negative = cytotoxic” value was 10%.
The same measure, in the same setting: next, `Cc1cc(=O)oc2cc(O[C@@H]3SC[C@@H](O)[C@H](O)[C@H]3O)ccc12`: 12.3%; `O=C(CCOCCOCCOCCOCCC(=O)Nc1c(I)cc(I)c(C(=O)O)c1I)Nc1c(I)cc(I)c(C(=O)O)c1I`: 25.2%; `N[C@@H](Cc1cc(I)c(O)c(I)c1)C(=O)O`: 11.6%.
In the case of `CCOc1ncc(F)c(=O)[nH]1`, the “activity change, negative = cytotoxic” value was 20.4%.
Regarding `Nc1nc2ccccc2n1Cc1ccc(F)cc1`, the “activity change, negative = cytotoxic” value was -7%.
Same read-out and setting: next, `CC(C)(C)C(O)/C=C/c1ccc2c(c1)OCO2` (stereo not given): 18.7%.
`Nc1ccc([N+](=O)[O-])c(C(F)(F)F)c1`: the “activity change, negative = cytotoxic” value was 0.742%.
Same read-out and setting: the figure for `c1ccc2c(c1)CCc1ccccc1N2` is 16.6%; for `O=C(OCC(COC(=O)c1cccnc1)(COC(=O)c1cccnc1)COC(=O)c1cccnc1)c1cccnc1` it is 9.38%.
On the same count and under the same terms, the figure for `Nc1nc(=O)n([C@@H]2O[C@H](CO)[C@@H](O)[C@@H]2F)cc1I` is -16.8%.
Take `O=C(Nc1ccc(Cl)cc1)Nc1ccc(Cl)c(Cl)c1`: the Potency is 23.7 µM (active).
As for `Cc1cccc(C)c1NC(=O)c1ccc(N)cc1`, the “activity change, negative = cytotoxic” value is 9.24%.
`COc1c(N2C[C@@H]3CCCN[C@@H]3C2)c(F)cc2c(=O)c(C(=O)O)cn(C3CC3)c12`: the “activity change, negative = cytotoxic” value was 57.3%.
